# Screens deposited in PubChem BioAssay by National Center for Advancing Translational Sciences (NCATS).
# Only some compounds are listed: those with a hit (about 4.1% of all), similar ones and a draw of the others.
# PK Bst: Pyruvate Kinase. purified pyruvate kinase, luminescence ATP production; ribose 5-phosphate activator present at AC10. Potency, µM. actives 1.2% (n = 51,000). AID 361, 2006; in the data active = potency below about 11 µM; inconclusive = mostly about 12 µM to 25 µM;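 the screen sought inhibitors and activators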;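 note: scaled between full activation by ribose 5 phosphate and full inhibition by luteolin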
# USP2a inh: qHTS Assay for Inhibitors of Ubiquitin-specific Protease USP2a; actives 0.1% (n = 60,000); Potency, µM (top dose mostly 38.3 µM), for inactives: at the highest dose activity change, negative = inhibition, usual class: inhibitors; Ubiquitin carboxyl-terminal hydrolase 2 (Homo sapiens), O75604; USP2a enzymatic assay, qHTS inhibition; note: nearly all actives have a fitted effect of over 60% in size
#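 Coupled readout: USP2-cleaved Ub-PLA2 (20nM final) turns over NBD C6-HPC (20uM final), Ex 460nm/Em 535nm after 2.5 h, time-zero read flagging artifacts. Enzyme (20nM final, pH 8.0 Tris) given 30 min RT with compound first; NEM defines full inhibition.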
# UbGFP stabilizer: Ubiquitin-GFP Assay. Potency, µM (highest dose often 45.9 µM), without a hit: top-dose activation (GFP accumulation), most hits filed as activators. AID 526, 2006. Ubiquitin-GFP reporter cells, proteasome inhibition, GFP fluorescence; response scale: untreated = 0%, 10 µM MG-132 = 100%. 67,000 tested, under 10 active; active = well fitted activation curve with a large enough effect, not every such curve was filed as active; inconclusive = small, poorly fitted or top-dose-only effect, or another doubt; inactive = no such curve, though single readings can be large or run the other way
#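 Proteasome blockade was scored as a rise in GFP-expressing U2OS cells carrying a ubiquitin(G76V)-GFP construct, imaged after 4 hr compound treatment at 37 °C across a 46 uM–2.9 nM series.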
# GBA mod: Glucocerebrosidase; Lysosomal acid glucosylceramidase (Homo sapiens), P04062; purified enzyme, resorufin glucoside fluorescence (screen aimed at inhibitors), 20 min; Potency, µM; actives 1.1% (n = 48,000); AID 360, 2006; in the data active = potency below about 15 µM; inconclusive = mostly about 16 µM to 33 µM;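 note: the screen sought inhibitors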
# Target sequence (P04062 whole entry, looked up): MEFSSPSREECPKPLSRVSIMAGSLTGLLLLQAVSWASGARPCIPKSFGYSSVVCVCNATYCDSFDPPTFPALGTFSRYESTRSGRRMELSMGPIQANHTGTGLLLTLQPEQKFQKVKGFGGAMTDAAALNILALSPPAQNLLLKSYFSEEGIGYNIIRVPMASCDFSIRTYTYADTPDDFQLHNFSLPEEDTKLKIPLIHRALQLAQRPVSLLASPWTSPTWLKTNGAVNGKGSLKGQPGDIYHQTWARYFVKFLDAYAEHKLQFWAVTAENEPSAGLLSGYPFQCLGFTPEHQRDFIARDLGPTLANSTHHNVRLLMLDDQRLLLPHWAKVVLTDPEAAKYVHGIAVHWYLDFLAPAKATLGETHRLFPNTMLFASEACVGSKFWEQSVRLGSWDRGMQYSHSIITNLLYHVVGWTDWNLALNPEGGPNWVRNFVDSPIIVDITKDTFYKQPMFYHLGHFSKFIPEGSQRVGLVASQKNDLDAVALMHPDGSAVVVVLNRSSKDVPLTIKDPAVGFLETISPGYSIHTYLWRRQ
#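 Compounds titrated against 0.2 nM normal enzyme, 30 uM resorufin beta-D-glucopyranoside substrate, citrate/phosphate buffer with taurocholate and tween-20, pH 5.9. Reaction ran 20 min at room temperature; fluorescence (Ex 548/Em 600) gave AC50.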
# TSHR ag: qHTS Assay for Agonists of the Thyroid Stimulating Hormone Receptor; actives 0.48% (n = 73,000); Potency, µM (titrated, usually from 57.1 µM), inactives show at the highest dose activation, usual class: activators; HEK293-CNG-TSHR cells (CNG channel as cAMP sensor), membrane potential dye, cAMP; Thyrotropin receptor (Homo sapiens), P16473; AID 926, 2007; active = well fitted activation curve with a large enough effect in the main read-out, with a control signal flat, not every such curve was filed as active; inconclusive = small, poorly fitted or top-dose-only effect, or a change in a side signal; inactive = no such curve, though single readings can be large or run the other way; % of control where 0% means no effect;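 note: the control signal comes from parental cells without the receptor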
#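 cAMP rise detected as CNG-channel membrane depolarization by fluorescent dye (emission 590 nm), 30 min after compound, following 60 min dye loading containing 100 uM RO 20-1724 at room temperature. Cells: TSHR/CNG HEK 293, with parental CNG HEK 293 as control.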
# HEK293 cAMP cs: qHTS Assay for Agonists of the Thyroid Stimulating Hormone Receptor: Activators of Intracellular cAMP Concentrations in Parental HEK 293. parental HEK293 CNG cAMP sensor, membrane potential fluorescence. actives 2.5% (n = 73,000). Potency, µM (series often up to 57.1 µM), for inactives: at the highest dose activation, actives largely listed as activators; note: % of control where 0% means no effect; nearly all actives have a fitted effect of over 55% in size
#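 Parental HEK 293 cells stably expressing a modified CNG channel (no TSHR) report cAMP rise as membrane depolarization. Membrane potential dye with 100 uM RO 20-1724 was loaded for 60 min at room temperature, then compound added for 30 min; fluorescence read at 590 nm.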
# The depositor's hits bear a star; i = inactive; ? = inconclusive; · = no result given; [ ] = remark or other dose. Unless noted, calls come from the whole dose curve; as a rule, active = well fitted curve in the direction sought with a large enough effect; inconclusive = small, poorly fitted or top-dose-only effect, or another doubt; inactive = no such curve, though single readings can be large; an effect the other way counts as inactive or inconclusive. Potency is the fitted concentration of half-maximal effect.
SMILES,PK Bst,USP2a inh,UbGFP stabilizer,GBA mod,TSHR ag,HEK293 cAMP cs
CCOc1ccc(CSC2=NCCN2)cc1Cl,>57,?,5%,8.4*,9%,15%
NCC(=O)NC1(C(=O)O)CCCC1,·,·,-4%[9.17 µM],·,?,-63%[11.4 µM]
O=C(CSc1nc(Nc2ccccc2)nc(N2CCOCC2)n1)Nc1ccc2c(c1)OCCO2,>57,41%,-6%,>77,25µM*,10%
C[C@H](Oc1ccc(Oc2cnc3ccc(Cl)cc3n2)cc1)C(=O)O,·,-5%,-4%[9.17 µM],·,1%[11.4 µM],3%[11.4 µM]
Brc1cccc(-c2nnc(-c3ccccc3)o2)c1,i,2%,-24%,·,?,?
Clc1ccc(-c2nn3c(-c4ccncc4)nnc3s2)c(Cl)c1,>57,-5%,3%,>77,13%,6%
Cc1ccc(-c2nnc3sc(C4COc5ccccc5O4)nn23)cc1 (centres undefined),>57,38%,-2%,>77,?,25µM*
Nc1ncnc2c1ncn2[C@@H]1O[C@H](CO)[C@@H](O)[C@H]1O,>26,·,·,·,·,·
CCNc1ncc2nc(-c3cc(F)cc(F)c3)c(=O)n(CCOC)c2n1,·,80%,13%,·,3%,10%
CCOCCCN(C(=O)CNC(=O)c1ccco1)C(C(=O)NC1CCCC1)c1ccccc1C (centres undefined),>57,·,7%,>77,?,32µM*
O=C(c1ccco1)N1CCCC(c2ccccc2)C1 (centres undefined),>57,3%,-1%,>77,6%,11%
COc1ccccc1-c1cncnc1-n1ccnc1,·,-24%,-5%,·,-2%,-5%
COc1ccccc1-c1cc(-n2ccnc2)ncn1,·,9%,0%,·,?,32µM*
CC(=O)c1c(C)nc2ccccc2c1N,2.5*,24%,-2%,>77,1%,-7%
COc1ccc(CCCO[C@@H](Cn2ccnc2)c2ccc(OC)cc2)cc1,·,·,4%,·,?,32µM*
Cn1c(SCC(=O)c2ccccc2)nc2cccnc21,>57,-2%,-3%,>77,3%,13%
NC(=O)c1nsc(C(=O)N(CCc2ccccc2)C(C(=O)NC2CCCC2)c2ccco2)c1N (centres undefined),>57,21%,4%,·,?,6.3µM*
Cc1noc(NS(=O)(=O)c2ccc(NC(=O)CCC3CCCC3)cc2)c1C,>57,15%,11%,15*,27%,-6%
O=C(c1ccco1)N1CCN(S(=O)(=O)c2ccc(Oc3ccccc3)cc2)CC1,>57,17%,-2%,>77,?,20µM*
COc1ccccc1CNc1ccnc(-c2ccc(N(C)C)cc2)n1,·,?,-1%,·,25%,5%
COc1ccc2oc(-c3ccccc3)c(OC)c(=O)c2c1,·,·,0%,·,?,40µM*
Cc1cc(C)c(C#N)c(SCC(=O)CC(=O)OC(C)C)n1,>57,5%,-5%,>77,?,25µM*
O=C1c2ccccc2-c2ccc(N=[N+]([O-])c3ccc4c(c3)C(=O)c3ccccc3-4)cc21,·,·,10%[9.17 µM],·,0%[11.4 µM],-6%[11.4 µM]
CCOC(=O)C1CCN(c2ncnc3c2oc2ccccc23)CC1,i,9%,1%,·,?,25µM*
O=C(NCc1ccccc1F)C1CCN(C(=O)NCc2ccccc2)CC1,>57,·,3%,>77,-4%,0%
SMILES,PK Bst,USP2a inh,UbGFP stabilizer,GBA mod,TSHR ag,HEK293 cAMP cs
CNc1oc(-c2ccccc2Cl)nc1C#N,>26,·,·,·,·,·
CCc1cc2ccc(OC)cc2nc1SCC(=O)Nc1cc(C)on1,>57,-5%,2%,>77,?,?
CC(=O)OCC1OC(C#Cc2ccc(Cl)cc2)C=CC1OC(C)=O (centres undefined),·,·,·,·,7%[11.4 µM],-4%[11.4 µM]
CC(=O)Nc1cccc(N)c1,·,·,·,·,1%,-2%
O=C1c2cccc([N+](=O)[O-])c2C(=O)N1c1ncn[nH]1,·,·,1%[9.17 µM],·,2%[11.4 µM],0%[11.4 µM]
COCCn1c(=O)cnc2cnc(N3CCN(C)CC3)nc21,·,?,11%,·,0%,7%
COc1ccc(Oc2ccc(S(=O)(=O)N3CCCCC3)cc2S(=O)(=O)N2CCCCC2)cc1,·,15%,-1%,·,?,?
COc1ccc(-n2c(=O)c(C)nc3cncnc32)cc1,·,12%,-6%,·,?,?
COc1ccc(OCCCC(=O)N2CCCc3ccccc32)cc1,>57,-2%,-1%,>77,?,16µM*
N#CCCn1c(=O)c(-c2ccc(F)cc2)nc2cnc(N3CCNCC3)nc21,·,33%,-3%,·,1%,5%
COc1ccc(C[N+](C)(C)N)cc1OC,·,·,3%[9.17 µM],·,4%[11.4 µM],9%[11.4 µM]
COc1ccccc1-c1nnc2sc(-c3cc4ccccc4o3)nn12,·,17%,-3%,>77,?,25µM*
O=C(CCNS(=O)(=O)c1cccc2nsnc12)Nc1ccc2c(c1)OCCO2,?,10%,2%,>77,-4%,2%
CC1=C(C(=O)OCc2ccccc2)C(c2ccc(C(C)(C)C)cc2)NC(=O)N1CCCCCC(=O)O (centres undefined),·,·,·,·,?,20µM*
COc1cc(OC)cc(OCC(O)Cn2ccnc2)c1 (centres undefined),>57,0%,-7%,>77,-1%,11%
Cc1ccc2c(c1)c1c(n2C)C(C(N)=O)CCC1 (centres undefined),>57,6.3µM*,6%,>77,-13%,-3%
CC(=O)OC[C@@H]1O[C@H](CCO/N=C(\C)CCN2CCCc3nc(C)c(C)cc32)C=C[C@@H]1OC(C)=O,·,·,·,·,-3%[11.4 µM],4%[11.4 µM]
CCC[C@@H]1C[C@@]1(CCC)C(NC(=O)c1ccco1)c1ccc(Cl)cc1 (some centres undefined),·,·,·,·,?,10µM*
N=C(N)S[C@H]1c2ccccc2-c2cc([N+](=O)[O-])ccc21,·,·,3%[9.17 µM],·,-4%[11.4 µM],0%[11.4 µM]
CN(C)C(=O)c1ccc(-c2nc(Nc3ccccc3)c3ccccc3n2)cc1,·,217%,3%,·,20µM*,14%
CCN1CCN(c2cc(C)c3cc(NC(=O)Cc4ccc(OC)c(OC)c4)ccc3n2)CC1,·,·,-3%,·,-3%,1%
O=C(c1csc2c1CCCC2)n1cccn1,·,·,·,·,32µM*,6%
O=c1c(-c2ccccc2)nc2cncnc2n1-c1ccccc1,·,59%,11%,·,9%,26%
NCCSC[C@H](N)C(=O)O,·,·,-1%[9.17 µM],·,2%[11.4 µM],7%[11.4 µM]
